# In the supplement of paper PMC7366291:
# Where a name gives a salt, the structure may show the parent alone. ± gives the standard deviation of the averaged measurements.
# Tested on: Danio rerio Tg(wt1b:EGFP) embryo, pronephros
# Test: glomerular width (mean of left and right), fold change vs DMSO control; higher = wider glomerulus
# Conditions: 25 µM; exposure: 24-48 hpf
# Summary of the method: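 Each feature value is a fold change relative to the mean of same-day DMSO-treated embryos. Embryos of the Tg(wt1b:EGFP) zebrafish line, dechorionated, received 25 μM compound in 0.5% DMSO from 24 to 48 hpf at 28.5°C, in HEPES-buffered E3 with 0.003% PTU. Distances and angles were computed by a Fiji macro from 16 manually set reference points on maximum projections of dorsal pronephros images, and values beyond 2 SD of the feature mean were removed.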
row,SMILES,glomerular width
1,CN1[C@@H]2CC[C@H]1C[C@@H](OC1c3ccccc3CCc3ccccc31)C2 [Deptropine citrate],0.947 ± 0.035
2,CN1[C@@H]2CC[C@H]1C[C@@H](OC(=O)[C@H](CO)c1ccccc1)C2 [Hyoscyamine (L)],1.06 ± 0.03
3,CC(C)C[C@H](CN)CC(=O)O [Pregabalin],0.9518 ± 0.0028
4,CC(=O)[C@H]1CC[C@H]2[C@@H]3CC[C@H]4C[C@H](O)CC[C@]4(C)[C@H]3C(=O)C[C@]12C [Alfaxalone],0.957 ± 0.0043
5,CC(=O)NC1CCSC1=O (racemic) [N-Acetyl-DL-homocysteine Thiolactone],1.07 ± 0.041
6,CNC(=O)Oc1ccc2c(c1)[C@]1(C)CCN(C)[C@@H]1N2C [Eserine hemisulfate salt],1 ± 0.0036
7,CC[C@@H](CO)NC(=O)[C@@H]1C=C2c3cccc4[nH]cc(c34)C[C@H]2N(C)C1 [Methylergometrine maleate],0.927 ± 0.056
8,C[N+]1(C)CCCC(OC(=O)C(O)(c2ccccc2)c2ccccc2)C1 (centres undefined) [Mepenzolate bromide],1.01 ± 0.011
9,"CN1CCC2(C)c3cc(O)ccc3N(C)C12 (single isomer, unassigned; (-)) [(-)-Eseroline fumarate salt]",1.01 ± 0.025
10,CC(C)(C)NCC(O)c1cc(Cl)c(N)c(Cl)c1 (centres undefined) [Clenbuterol hydrochloride],1.08 ± 0.032
11,C=CCC1(CC(C)C)C(=O)NC(=O)NC1=O [Butalbital],1.1 ± 0.086
12,CC(C)(N)Cc1ccccc1 [Phentermine hydrochloride],0.981 ± 0.035
13,Oc1ccc2c3c1O[C@H]1[C@@H](O)CC[C@@]4(O)[C@@H](C2)N(CC2CCC2)CC[C@]314 [Nalbuphine hydrochloride],1 ± 0.033
14,CO[C@]12C[C@@H](COC(=O)c3cncc(Br)c3)CN(C)[C@@H]1Cc1cn(C)c3cccc2c13 [Nicergoline],1.02 ± 0.037
15,COc1ccc(CN2CCNCC2)c(OC)c1OC [Trimetazidine dihydrochloride],0.96 ± 0.014
16,CC(C)(C)NCC(O)c1ccccc1Cl (centres undefined) [Tulobuterol],0.9779 ± 0.007
17,CC[C@@H](C(N)=O)N1CCCC1=O [Levetiracetam],1.04 ± 0.041
18,C=CC[C@]1(O)CC[C@H]2[C@@H]3CCC4=CC(=O)CCC4=C3C=C[C@@]21C [Altrenogest],1.07 ± 0.0053
19,CN[C@@H]1[C@@H](O)[C@@H](O[C@@H]2[C@@H](O)[C@H](O[C@H]3O[C@H](CN)CC[C@H]3N)[C@@H](N)C[C@H]2N)OC[C@]1(C)O.CN[C@@H]1[C@@H](O)[C@@H](O[C@@H]2[C@@H](O)[C@H](O[C@H]3O[C@H]([C@@H](C)N)CC[C@H]3N)[C@@H](N)C[C@H]2N)OC[C@]1(C)O.CN[C@@H]1[C@@H](O)[C@@H](O[C@@H]2[C@@H](O)[C@H](O[C@H]3O[C@H]([C@@H](C)NC)CC[C@H]3N)[C@@H](N)C[C@H]2N)OC[C@]1(C)O [Gentamicine sulfate],1.02 ± 0.024
20,COc1ccc(CCN)cc1OC [Homoveratrylamine],0.994 ± 0.012
21,COc1ccc2c(c1)[C@]13CCCC[C@@H]1[C@H](C2)N(C)CC3 [Dextromethorphan hydrobromide monohydrate],0.9098 ± 0.004
22,c1ccc2c(c1)OCC(C1=NCCN1)O2 (centres undefined) [Idazoxan hydrochloride],0.99138 ± 0.00087
23,O=C(NCNC(=O)NC1C(=O)NC(=O)N1CO)NC1C(=O)NC(=O)N1CO (centres undefined) [Imidurea],1.008 ± 0.01
24,O=P1(NCCCl)OCCCN1CCCl (centres undefined) [Ifosfamide],0.999 ± 0.045

# Tested on: Danio rerio Tg(wt1b:EGFP) embryo, pronephros
# Test: fraction of imaged embryos annotated as normal kidney; higher = less nephrotoxic; extreme values may be limits of the assay
# Conditions: 25 µM; exposure: 24-48 hpf
# Summary of the method: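 The value given is the share of embryos in each treatment scored as having a normal kidney. To obtain it, dechorionated Tg(wt1b:EGFP) zebrafish embryos were treated from 24 to 48 hpf at 28.5°C with 25 μM compound in 0.5% DMSO, in 5 mM HEPES-buffered E3 with 0.003% PTU. Pronephroi were imaged by widefield fluorescence (470 nm, 10 z-slices), and every embryo was annotated by hand from maximum projections.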
row,SMILES,fraction of imaged embryos annotated as normal kidney
1,CC(C)c1cccc(C(C)C)c1O [Propofol],0.75
2,CC(CCc1ccccc1)NC(C)C(O)c1ccc(O)cc1 (centres undefined) [Nylidrin],0.917
3,CCC(C)C1O[C@]2(C=C[C@@H]1C)C[C@@H]1CC(C/C=C(\C)[C@@H](OC3C[C@H](OC)[C@@H](OC4C[C@H](OC)[C@@H](O)[C@H](C)O4)[C@H](C)O3)[C@@H](C)/C=C/C=C3\COC4[C@H](O)C(C)=CC(C(=O)O1)[C@]34O)O2 (some centres undefined) [Avermectin B1a],0.583
4,CC(C)[N+](C)(CCC(C(N)=O)(c1ccccc1)c1ccccc1)C(C)C [Isopropamide iodide],0.818
5,C=CCN1CC[C@]23c4c5ccc(O)c4O[C@H]2C(=O)CC[C@@]3(O)[C@H]1C5 [Naloxone hydrochloride],0.833
6,CC(=O)OC1CN2CCC1CC2 (centres undefined) [Aceclidine Hydrochloride],0.917
7,CCC1(CC)C(=O)C=CNC1=O [Pyrithyldione],0.727
8,C=C1CC[C@@]2(O)[C@H]3Cc4ccc(O)c5c4[C@@]2(CCN3CC2CC2)[C@H]1O5 [Nalmefene hydrochloride],0.75
9,CN1C[C@H](C(=O)N[C@]2(C)O[C@@]3(O)[C@@H]4CCCN4C(=O)[C@H](Cc4ccccc4)N3C2=O)C[C@@H]2c3cccc4[nH]cc(c34)C[C@H]21 [Dihydroergotamine tartrate],0.833
10,C#CCN(C)[C@H](C)Cc1ccccc1 [Selegiline hydrochloride],0.75
11,C[C@]12N[C@H](Cc3ccccc31)c1ccccc12 [Dizocilpine maleate],0.917
12,CN1[C@@H]2CC[C@H]1C[C@@H](OC1c3ccccc3CCc3ccccc31)C2 [Deptropine citrate],1
13,CN1[C@@H]2CC[C@H]1C[C@@H](OC(=O)[C@H](CO)c1ccccc1)C2 [Hyoscyamine (L)],0.75
14,CC(C)C[C@H](CN)CC(=O)O [Pregabalin],0.917
15,CC(=O)[C@H]1CC[C@H]2[C@@H]3CC[C@H]4C[C@H](O)CC[C@]4(C)[C@H]3C(=O)C[C@]12C [Alfaxalone],0.583
16,CC(=O)NC1CCSC1=O (racemic) [N-Acetyl-DL-homocysteine Thiolactone],0.917
17,CNC(=O)Oc1ccc2c(c1)[C@]1(C)CCN(C)[C@@H]1N2C [Eserine hemisulfate salt],1
18,CC[C@@H](CO)NC(=O)[C@@H]1C=C2c3cccc4[nH]cc(c34)C[C@H]2N(C)C1 [Methylergometrine maleate],0.909

row,SMILES,fraction of imaged embryos annotated as normal kidney
1,C[N+]1(C)CCCC(OC(=O)C(O)(c2ccccc2)c2ccccc2)C1 (centres undefined) [Mepenzolate bromide],0.727
2,"CN1CCC2(C)c3cc(O)ccc3N(C)C12 (single isomer, unassigned; (-)) [(-)-Eseroline fumarate salt]",0.917
3,CC(C)(C)NCC(O)c1cc(Cl)c(N)c(Cl)c1 (centres undefined) [Clenbuterol hydrochloride],0.75
4,C=CCC1(CC(C)C)C(=O)NC(=O)NC1=O [Butalbital],0.75
5,CC(C)(N)Cc1ccccc1 [Phentermine hydrochloride],0.917
6,Oc1ccc2c3c1O[C@H]1[C@@H](O)CC[C@@]4(O)[C@@H](C2)N(CC2CCC2)CC[C@]314 [Nalbuphine hydrochloride],0.75
7,CO[C@]12C[C@@H](COC(=O)c3cncc(Br)c3)CN(C)[C@@H]1Cc1cn(C)c3cccc2c13 [Nicergoline],1
8,COc1ccc(CN2CCNCC2)c(OC)c1OC [Trimetazidine dihydrochloride],0.917
9,CC(C)(C)NCC(O)c1ccccc1Cl (centres undefined) [Tulobuterol],0.917
10,CC[C@@H](C(N)=O)N1CCCC1=O [Levetiracetam],0.917
11,C=CC[C@]1(O)CC[C@H]2[C@@H]3CCC4=CC(=O)CCC4=C3C=C[C@@]21C [Altrenogest],0.333
12,CN[C@@H]1[C@@H](O)[C@@H](O[C@@H]2[C@@H](O)[C@H](O[C@H]3O[C@H](CN)CC[C@H]3N)[C@@H](N)C[C@H]2N)OC[C@]1(C)O.CN[C@@H]1[C@@H](O)[C@@H](O[C@@H]2[C@@H](O)[C@H](O[C@H]3O[C@H]([C@@H](C)N)CC[C@H]3N)[C@@H](N)C[C@H]2N)OC[C@]1(C)O.CN[C@@H]1[C@@H](O)[C@@H](O[C@@H]2[C@@H](O)[C@H](O[C@H]3O[C@H]([C@@H](C)NC)CC[C@H]3N)[C@@H](N)C[C@H]2N)OC[C@]1(C)O [Gentamicine sulfate],0.667
13,COc1ccc(CCN)cc1OC [Homoveratrylamine],0.75
14,COc1ccc2c(c1)[C@]13CCCC[C@@H]1[C@H](C2)N(C)CC3 [Dextromethorphan hydrobromide monohydrate],0.833
15,c1ccc2c(c1)OCC(C1=NCCN1)O2 (centres undefined) [Idazoxan hydrochloride],0.833
16,O=C(NCNC(=O)NC1C(=O)NC(=O)N1CO)NC1C(=O)NC(=O)N1CO (centres undefined) [Imidurea],0.833
17,O=P1(NCCCl)OCCCN1CCCl (centres undefined) [Ifosfamide],0.833
